Test results: the supplement of paper PMC9925115

What follows are compounds tested on FLX1 + dox-induced PRKAR1A G325D (assay: difference in log2 fold change of viability vs plate median (dox-induced PRKAR1A G325D minus uninduced); higher = compound less effective when PKA is inhibited). Conditions: concentration: not stated (2 or 5 uM); 5 days.
Description: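 For each plate a log2 fold change vs the plate median was derived, and the values without dox were subtracted from those with dox, averaged over three biological replicates.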

Cc1ccccc1-n1c(Cn2ncc3c(N)ncnc32)nc2cccc(C)c2c1=O and Cn1cc(C2=C(c3cn(C4CCN(Cc5ccccn5)CC4)c4ccccc34)C(=O)NC2=O)c2ccccc21 are within 0.2 log units of each other in “difference in log2 fold change of viability” value (from here on “difference in log2 fold change”): -0.0566 for the first, -0.214 for the second.

Compared with CC(C)(C)c1cc(C=C(C#N)C#N)cc(Br)c1O, CC(C)(C)c1cc(C=C(C#N)C#N)cc(C(C)(C)C)c1O [Tyrphostin 9] is lower in “difference in log2 fold change” value: 0.78 for the first, 0.375 for the second.

O=c1[nH]c2ccc(Cl)cc2c(N[C@@H]2CN3CCC2CC3)c1-c1nc2ccccc2[nH]1 and CCN1CCN(C(=O)Cc2ccc(Nc3ncc(F)c(Nc4ccc(C(=O)Nc5ccccc5Cl)cc4)n3)cc2)CC1 [Aurora A Inhibitor I] are within 0.2 log units of each other in “difference in log2 fold change” value: -0.0624 for the first, -0.138 for the second.
